Screening data (PubChem)
The list is not random: actives were taken first. Their share in the collection is about 1.6%.
KCNQ2 inh: inhibitors of rat KCNQ2 potassium channel | B-score at 10 µM | actives 1.1% (n = 310,000) | CHO-K1 KCNQ2, FluxOR thallium flux, 20 min; stronger effect = lower value | O88943;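 active = fluorescence ratio B-score at most minus 3 library SDs, with starting brightness B-score within 2 library SDs, cut at about -5.5 in these data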
Target sequence (O88943 whole entry, looked up): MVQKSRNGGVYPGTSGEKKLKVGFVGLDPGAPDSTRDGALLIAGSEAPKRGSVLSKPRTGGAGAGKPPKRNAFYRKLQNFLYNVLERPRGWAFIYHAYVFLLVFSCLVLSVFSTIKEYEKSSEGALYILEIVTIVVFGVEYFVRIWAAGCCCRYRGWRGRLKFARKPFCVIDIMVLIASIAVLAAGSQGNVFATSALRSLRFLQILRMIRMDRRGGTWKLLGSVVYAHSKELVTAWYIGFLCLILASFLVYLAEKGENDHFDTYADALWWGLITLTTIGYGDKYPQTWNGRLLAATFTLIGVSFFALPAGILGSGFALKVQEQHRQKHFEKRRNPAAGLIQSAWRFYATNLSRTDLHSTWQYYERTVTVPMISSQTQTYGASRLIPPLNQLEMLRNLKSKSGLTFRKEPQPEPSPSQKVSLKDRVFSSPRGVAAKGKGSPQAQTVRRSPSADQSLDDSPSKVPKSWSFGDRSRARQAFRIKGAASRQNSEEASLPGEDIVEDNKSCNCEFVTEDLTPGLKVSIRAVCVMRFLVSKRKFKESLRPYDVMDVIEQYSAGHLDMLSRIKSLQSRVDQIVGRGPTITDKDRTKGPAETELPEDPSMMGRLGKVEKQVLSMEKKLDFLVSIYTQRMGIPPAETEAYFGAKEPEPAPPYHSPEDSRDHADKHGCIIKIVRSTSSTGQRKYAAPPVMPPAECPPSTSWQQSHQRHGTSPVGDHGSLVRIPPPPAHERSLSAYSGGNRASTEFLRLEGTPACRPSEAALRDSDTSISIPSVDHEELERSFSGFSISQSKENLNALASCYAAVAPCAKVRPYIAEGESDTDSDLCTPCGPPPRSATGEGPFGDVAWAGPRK
KCNQ2 pot: enhances the rat KCNQ2 potassium channel | O88943 | CHO-K1 KCNQ2, FluxOR thallium flux fluorescence; stronger effect = higher value | B-score at 10 µM | actives 0.54% (n = 310,000) | AID 2239;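 active = fluorescence ratio B-score at least 3 SD of library B-scores, with initial fluorescence B-score within 3 of them, cut at about 5.3 in these data; same plate scores as AID 2156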;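 also: B-score of peak minus minimum over baseline fluorescence ratio after K+ and Tl+ stimulus; positive B-score means potentiation of KCNQ2 with more thallium influx and brighter signal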
* = called active by the depositor.

`CC(=O)N1CCC(N(CCN2CCOCC2)C(=S)Nc2c(C)cccc2C)CC1` gave KCNQ2 inh inactive and KCNQ2 pot 0.97.
COc1ccc(/C=N/NC(=O)c2cc3c(ccc4ccccc43)o2)c(OC)c1 was read as KCNQ2 inh -6.31* and KCNQ2 pot -6.31.
For CCOC(=O)C1CCN(C(=O)c2sccc2Cl)CC1 the results were KCNQ2 inh inactive.
`N/C(Cc1ccc(Cl)cc1Cl)=N\OC(=O)c1ccccc1` gave KCNQ2 inh inactive and KCNQ2 pot 4.11.
`COc1ccc(-c2cc3nc(-c4ccccc4)cc(N4CCC5(CC4)OCCO5)n3n2)cc1` gave KCNQ2 inh -6.5* and KCNQ2 pot -6.5.
Screening CCCCNC(=S)Nc1ccc([N+](=O)[O-])cc1 returned KCNQ2 inh inactive and KCNQ2 pot 12.3*.
Screening Cc1ccc(Nc2cc(C)nn2-c2nc(C)cc(C)n2)cc1 returned KCNQ2 inh inactive and KCNQ2 pot 2.04.
Cc1ccccc1CN(c1ccc(C(=O)N/N=C/c2ccc(OCC(N)=O)cc2)cc1)S(C)(=O)=O was read as KCNQ2 inh inactive and KCNQ2 pot 0.47.
Screening Cc1cc(=O)[nH]c2ccccc12 returned KCNQ2 inh inactive.
CC(=O)N(Cc1ccc(Br)cc1)c1cccc(C)c1C was read as KCNQ2 inh -6.49* and KCNQ2 pot -6.49.
For CCCSC1=C(C#N)C(c2cccs2)C(C(=O)Nc2ccccc2)=C(C)N1 (stereo unspecified) the results were KCNQ2 inh -8.82* and KCNQ2 pot -8.82.
`O=C(C[n+]1cc(Br)cc2ccccc21)c1ccc(Br)cc1` gave KCNQ2 inh -6.1* and KCNQ2 pot -6.1.
Screening COc1ccc(/C(C)=N/Nc2cccc(C(=O)O)c2)cc1OC returned KCNQ2 inh inactive.
O=C(c1ccco1)N(Cc1ccc(Cl)cc1)Cc1ccco1 was read as KCNQ2 inh inactive.
`OC(COc1ccc(Cl)cc1)CN1CCC(Cc2ccccc2)CC1` (stereo unspecified) gave KCNQ2 inh inactive.
CCN(CC)CCN(Cc1cc2ccc(C)c(C)c2[nH]c1=O)C(=S)NCc1ccco1 was read as KCNQ2 inh inactive and KCNQ2 pot 0.01.
`Cc1nc(N2CCCCC2)c2c(-c3cccs3)csc2n1` gave KCNQ2 inh -8.24* and KCNQ2 pot -8.24.
For COc1cccc(/C=N/n2c(SC)nnc2-c2ccccc2)c1OC the results were KCNQ2 inh inactive.
`O=C(OCC(=O)c1c[nH]c2ccccc12)c1cccc(S(=O)(=O)N2CCCCCC2)c1` gave KCNQ2 inh inactive and KCNQ2 pot 8.85*.
Cc1nn(CC2CC2)c(=O)n1-c1ccccc1 was read as KCNQ2 inh inactive.
`CC(C)CCN1CC(=O)N2Cc3[nH]c4ccccc4c3C[C@H]2C1=O` gave KCNQ2 inh -7.16* and KCNQ2 pot -7.16.
O=C(NCCC1CCCCN1S(=O)(=O)c1ccc(F)cc1)C(=O)NCc1cccnc1 (stereo unspecified) was read as KCNQ2 inh inactive.
Cc1c(C)n2c(SCC(=O)Nc3cccc4ccccc34)nnc2[nH]c1=O was read as KCNQ2 inh inactive and KCNQ2 pot 0.36.
COc1cccc(CN2CCN(Cc3nc(C(C)C)cs3)CC2CCO)c1 (stereo unspecified) was read as KCNQ2 inh inactive.
`CC(C)(C)c1nnc(NS(=O)(=O)c2cc(Cl)ccc2Cl)s1` gave KCNQ2 inh inactive and KCNQ2 pot 1.86.
`COc1ccc(C(=O)Nn2c(SCc3ccc([N+](=O)[O-])cc3)nc3ccccc3c2=O)cc1` gave KCNQ2 inh -6.22* and KCNQ2 pot -6.22.
Screening CCN(CC)C(=O)Cn1cc(C(=O)C(=O)NCCc2c[nH]c3ccccc23)c2ccccc21 returned KCNQ2 inh inactive and KCNQ2 pot 0.24.
For Cc1cc(NC(=O)CCC(=O)N(Cc2ccco2)C2(C(=O)NC3CCCCC3)CCCC(C)C2)no1 (stereo unspecified) the results were KCNQ2 inh inactive.
Screening COc1ccc(CN(C(=O)CSc2nnc(-c3ccc(F)cc3)o2)c2ccc(F)cc2)cc1 returned KCNQ2 inh inactive.
For CCOC(=O)C1CCN(C(=O)CSc2ccccc2Cl)CC1 the results were KCNQ2 inh inactive.
CN(C)CCCn1c(SCC(=O)N2c3ccccc3Sc3ccccc32)nc2ccccc2c1=O was read as KCNQ2 inh -6.43* and KCNQ2 pot -6.43.
CC(NC(=O)c1ccccc1Br)c1ccc2c(c1)CCCC2 (stereo unspecified) was read as KCNQ2 inh inactive.
For CC1(C)CC2CC(C)(CN2C(=O)NC(=O)c2ccccc2)C1 (stereo unspecified) the results were KCNQ2 inh inactive.
Screening CCC(C)(C)n1nnnc1C(c1ccc2ncccc2c1)N1CCN2CCCC2C1 (stereo unspecified) returned KCNQ2 inh inactive.
